Reference: PubChem BioAssay (Tox21)
Results filed as inconclusive are left out. A number with no mark means an inactive call. The source made the active and inactive calls. Calls come from the whole dose curve.

These molecules were tested against Peroxisome proliferator-activated receptor delta (Homo sapiens) (UniProt Q03181) (assay: qHTS assay to identify small molecule agonists of the peroxisome proliferator-activated receptor delta (PPARd) signaling pathway (AID 743212)). Settings: HEK293H PPARd-UAS-bla, beta-lactamase FRET ratio, 17 h; series mostly up to 62.6 µM; activation: at the top concentration.
Peroxisome proliferator-activated receptor delta (Homo sapiens), sequence (Q03181 whole entry, looked up): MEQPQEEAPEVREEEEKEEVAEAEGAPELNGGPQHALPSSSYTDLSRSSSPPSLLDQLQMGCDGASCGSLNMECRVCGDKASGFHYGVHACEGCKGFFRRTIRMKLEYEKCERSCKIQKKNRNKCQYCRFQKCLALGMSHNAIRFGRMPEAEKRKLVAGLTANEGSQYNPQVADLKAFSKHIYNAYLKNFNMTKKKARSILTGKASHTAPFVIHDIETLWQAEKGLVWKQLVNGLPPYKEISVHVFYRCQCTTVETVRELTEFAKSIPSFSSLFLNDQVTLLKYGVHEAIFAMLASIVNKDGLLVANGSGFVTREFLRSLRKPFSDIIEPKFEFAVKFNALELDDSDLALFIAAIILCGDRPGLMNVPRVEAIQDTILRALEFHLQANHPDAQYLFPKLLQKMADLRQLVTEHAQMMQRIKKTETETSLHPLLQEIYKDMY
Description: U.S. Tox21 Program National Center for Advancing Translational Sciences [NCATS] NIH Chemical Genomics Center [NCGC] U.S. Environmental Protection Agency [EPA] National Institutes of Environmental Health Sciences [NIEHS] National Toxicology Program [NTP] U.S. Food and Drug Administration [FDA] Tox21 Assay Overview: The peroxisome proliferator-activated receptors (PPARs) are lipid-activated transcription factors of the nuclear receptor superfamily with three distinct subtypes namely PPAR alpha, PPAR delta (PPARd) and PPAR gamma. All these subtypes heterodimerizes with Retinoid X receptor (RXR) and have different physiological functions. […] To identify the compounds that activate PPAR-delta signaling, GeneBLAzer PPAR delta UAS-bla HEK293H cell line (Invitrogen, Carlsbad, CA, USA) containing a beta-lactamase reporter gene under the control of an Upstream Activator Sequence (UAS) was used to screen the Tox21 compound library.
Tox21 Assay Protocol Summary: PPARd-bla cells were dispensed at 3000 cells/6uL/well in 1536-well black wall/clear bottom plates using a Multidrop Combi (Thermo Fisher Scientific, Waltham, MA) dispenser. After the assay plates were incubated at 37 C and 5% CO2 for 5 h, 23 nL of compounds dissolved in DMSO, positive controls or DMSO only was transferred to the assay plate by a Pintool station (Kalypsys, San Diego, CA). The assay plates were incubated at 37C for 17 h. After 1 uL of LiveBLAzerTM B/G FRET substrate was added using a Bioraptr Flying Reagent Dispenser (FRD) workstation (Beckman Coulter, Indianapolis, IN, USA), the plates were incubated at room temperature for 2 h, and fluorescence intensity was measured by an Envision plate reader (PerkinElmer, Shelton, CT).
% is set by controls: 0 for no effect and ±100 for the full control effect; potency is the fitted concentration of half-maximal effect.

Row | Compound | activation | Potency
1 | CCOP(=S)(OCC)OC(Cl)C(Cl)(Cl)Cl (stereo not given) | 1.23% | 
2 | CCOC(=O)OC1=C(c2cc(C)ccc2C)C(=O)NC12CCC(OC)CC2 (stereo not given) | -4.67% | 
3 | NNC(=O)c1ccccc1 | -1.01% [at 81.1 µM] | 
4 | CCN(CC)c1c([N+](=O)[O-])cc(C(F)(F)F)c(N)c1[N+](=O)[O-] | 0.818% | 
5 | N#CCCC(Br)(C#N)CBr (stereo not given) | -9.09% | 
6 | Clc1ccc(CO/N=C(\Cn2ccnc2)c2ccc(Cl)cc2Cl)c(Cl)c1 | 1.07% | 
7 | ClC1=C(Cl)[C@]2(Cl)[C@H]3[C@H]([C@H]4C=C[C@H]3C4)[C@@]1(Cl)C2(Cl)Cl | -5.1% | 
8 | CC(Cc1ccc(C(C)(C)C)cc1)CN1C[C@@H](C)O[C@@H](C)C1 (stereo not given in full) | 10.5% | 
9 | COP(=S)(OC)Oc1cc(Cl)c(Br)cc1Cl | 5.27% | 
10 | Clc1ccc(C(c2ccccc2Cl)C(Cl)(Cl)Cl)cc1 (stereo not given) | -0.106% | 
11 | COc1ccc(N)cc1N | 9.62% | 
12 | CN(C)CCc1c[nH]c2ccc(O)cc12 | -6.71% [at 81.1 µM] | 
13 | Clc1ccc(C(c2ccc(Cl)cc2)C(Cl)(Cl)Cl)cc1 |  | inactive
14 | Cc1cc(C)c(C2=C(OC(=O)CC(C)(C)C)C3(CCCC3)OC2=O)c(C)c1 | 4.35% [at 81.1 µM] | 
15 | COc1ccc(OC)c(CC(C)N)c1 (stereo not given) | 1.99% [at 81.1 µM] | 
16 | [Cl][Sb]([Cl])[Cl] | -13% | 
17 | Fc1cccc(Cl)c1CCl | 0.173% | 
18 | C1CCC2CCCCC2C1 (stereo not given) | 1.07% [at 81.1 µM] | 
19 | CC(C)OC(=O)C(O)(c1ccc(Cl)cc1)c1ccc(Cl)cc1 | -2.74% | 
20 | COc1cccc2c1C(=O)c1c(O)c3c(c(O)c1C2=O)C[C@@](O)(C(=O)CO)CC3OC1CC(N2CCOC(OC)C2)C(O)C(C)O1 (stereo not given in full) | -7.68% | 

Row | Compound | activation | Potency
21 | CN(C)c1ccc(N=Nc2ccccc2)cc1 | -8.09% | 
22 | CCCCCCCCCCCCCN1CC(C)OC(C)C1 (stereo not given) | 1.67% | 
23 | c1ccc(Nc2ccc3ccccc3c2)cc1 |  | inactive
24 | COc1cc(C=O)cc2c1[C@H](COC(N)=O)[C@]1(OC(C)=O)ON2C[C@H]2[C@@H]1N2C(C)=O | 0.525% | 
25 | CC(C)[C@H](C(=O)O[C@H](C#N)c1cccc(Oc2ccccc2)c1)c1ccc(Cl)cc1 | 0.696% | 
26 | C[C@]12CC[C@@H]3c4ccc(OC(=O)N(CCCl)CCCl)cc4CC[C@H]3[C@@H]1CC[C@@H]2O | -2.71% | 
27 | CN(C)CCc1c[nH]c2cccc(O)c12 | 1.34% [at 81.1 µM] | 
28 | CCCCCCCCCCCCCCC(Br)C(=O)O (stereo not given) |  | 13.8 µM (active)
29 | COc1cccc(C(=O)CCN[C@@H](C)[C@H](O)c2ccccc2)c1 | -0.565% | 
30 | ClC1=C(Cl)C2(Cl)C3C(Cl)C=CC3C1(Cl)C2(Cl)Cl (stereo not given) | -5.06% [at 81.1 µM] | 
31 | OC(c1ccc(Cl)cc1)(c1ccc(Cl)cc1)C(Cl)(Cl)Cl | 0.197% | 
32 | ClCc1ccc(Cl)cc1Cl | -1.87% | 
33 | CN(C)C1CSSSC1 | -0.567% | 
34 | CC(=O)c1cc(C(C)(C)C)cc2c1CCC2(C)C | 4.3% | 
35 | CC(C)(C)OO | 2.17% | 
36 | CC(C)(C)C(O)/C(=C\c1ccc(Cl)cc1Cl)n1cncn1 (stereo not given) | -11.3% [at 81.1 µM] | 
37 | CCCCCCCCCCCCBr | -1.73% | 
38 | CC(=O)OC1(c2ccccc2)CCN(CCc2ccccc2)CC1 | -4.21% [at 81.1 µM] | 
39 | CC(C)OC(=S)S | 1.96% | 
40 | Cc1cc(C(C)(C)c2cc(C)c(O)c(C)c2)cc(C)c1O | 13.7% | 
